TGFb SMAD3 inh: blocks TGF-b signaling; 410,000 compounds, 1.2% hits; HepG2 CAGA-GFP TGF-b/SMAD3 reporter, GFP fluorescence, 18 h; TGF-beta stimulated, 500 pg/mL final; Potency, µM (top dose mostly 46.1 µM), inactives show at the top dose activity, negative = inhibition, hits mostly inhibitors; AID 588855; note: % is set by controls: 0 for no effect and ±100 for the full control effect; nearly all actives have a fitted effect of over 65% in size
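HEPG2 CAGA-GFP cells (1000/well, DMEM with 1% FBS) were pre-incubated 2 h at 37 degrees C, given compound by pin tool, then stimulated with TGF-beta at 500 pg/mL final for 18 h before per-cell GFP fluorescence imaging.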
GLP-1R inv ag: acts as inverse agonist at human GLP-1 receptor | P43220 | HEK293 GLP-1R CRE-luciferase, luminescence, 24 h; GLP-1R form is constitutively active | Potency, µM (doses to about 38.3 µM), for inactives: at the top dose activity change, negative = inhibition, hits mostly inhibitors | 410,000 compounds, 1.6% hits; note: % is set by controls: 0 for no effect and ±100 for the full control effect; nearly all actives have a fitted effect of over 55% in size
Target sequence (P43220 whole entry, looked up): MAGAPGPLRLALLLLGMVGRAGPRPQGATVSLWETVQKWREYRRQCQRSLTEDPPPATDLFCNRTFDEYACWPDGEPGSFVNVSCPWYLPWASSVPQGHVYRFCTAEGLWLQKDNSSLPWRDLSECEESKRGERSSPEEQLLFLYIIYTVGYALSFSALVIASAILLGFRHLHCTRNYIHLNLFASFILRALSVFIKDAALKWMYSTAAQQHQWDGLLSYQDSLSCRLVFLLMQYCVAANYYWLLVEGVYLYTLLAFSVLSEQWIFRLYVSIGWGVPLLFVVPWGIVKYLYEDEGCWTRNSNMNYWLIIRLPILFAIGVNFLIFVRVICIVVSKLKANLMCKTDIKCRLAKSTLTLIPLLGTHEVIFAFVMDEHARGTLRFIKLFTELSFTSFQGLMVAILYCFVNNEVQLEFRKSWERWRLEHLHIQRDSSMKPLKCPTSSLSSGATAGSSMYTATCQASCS
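Using stably transfected HEK293 (constitutively active GLP-1R, cAMP-luciferase reporter), compounds were incubated 24 hr and luciferase measured by luminescence.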
HepG2 viability: kills HepG2 cells in TGF-b inhibitor counter-screen. Potency, µM (doses to about 46.1 µM), for the others: at the top dose activity change, negative = cytotoxicity, usual class: cytotoxic. 410,000 compounds, 0.76% hits. HepG2 CAGA-GFP viability, ATP luminescence, 18 h
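HepG2 CAGA-GFP cells (1000/well, DMEM with 1% FBS) received compound, then TGF-beta at 500 pg/mL final, and were incubated 18 hours at 37 degrees C. Viability was read by CellTiter-Glo luminescence. Media-only wells were set as complete cell-killing and DMSO as no toxicity.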
ATXN2 expr inh: inhibitors of ATXN2 expression | HEK-293 ATXN2-luciferase reporter, luminescence, 24 h | Potency, µM (top dose mostly 57 µM), for inactives: at the highest dose activity change, negative = inhibition, most hits filed as inhibitors | 360,000 compounds, 0.72% hits | AID 1745845; note: % is set by controls: 0 for no effect and ±100 for the full control effect; nearly all actives have a fitted effect of over 55% in size
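qHTS (up to 57 uM final) was run with 24 h compound exposure of reporter cells at 37 °C. Each well was multiplexed: SteadyGlo luminescence measured ATXN2-luciferase expression after a fluorogenic Gly-Phe-AFC viability readout (25 uM final).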
S2 tox: reduces viability in counter-screen for ATXN expression inhibitors | S2 cells (HEK-293 line with an ATXN2-luciferase reporter) viability, CellTiter-Fluor protease fluorescence, 24 h | 400,000 compounds, 0.49% hits | Potency, µM (doses to about 56.7 µM), hits mostly cytotoxic; note: nearly all actives have a fitted effect of over 40% in size
GLP1R ag: agonists of human GLP-1 receptor | HEK293 GLP-1R CRE-luciferase, luminescence, 4-6 h; cells express a hypersensitive GLP-1R form | AID 624172 | Potency, µM (titrated, usually from 45.6 µM), for inactives: at the highest dose activation, actives largely listed as activators | 380,000 compounds, 0.007% hits; note: % of control where 0% means no effect
* = called active by the depositor; i = inactive; u = inconclusive; x = no result given. This is a sample that favours compounds with a hit; in the whole collection about 3.7% have one here. Calls come from the whole dose curve; as a rule, active = well fitted curve in the direction sought with a large enough effect; inconclusive = small, poorly fitted or top-dose-only effect, or another doubt; inactive = no such curve, though single readings can be large; an effect the other way counts as inactive or inconclusive. Potency is the fitted concentration of half-maximal effect.

SMILES	TGFb SMAD3 inh	GLP-1R inv ag	HepG2 viability	ATXN2 expr inh	S2 tox	GLP1R ag
Cc1ccc(-c2nn(-c3ccccc3)cc2C2SCC(=O)N2Cc2ccccc2)o1 (stereo not drawn)	u	11µM*	4%	-24%	i	11%
CCN1CCN(Cc2ccc(NC(=O)c3cc(NC(=O)c4cc(-c5ccc(OC)cc5)n[nH]4)cc(OC)c3)cc2C(F)(F)F)CC1	u	u	-112%	14µM*	18µM*	9%
CCc1nc2cc(C(=O)N3CCCN(C=O)CC3)cc(NC(=O)c3ccccc3OC)c2n1C	x	x	x	x	i	x
Nc1ccc(N2CCCCC2)c2nonc12	13µM*	93%	-76%	x	i	-5%
CSc1nnc2c(n1)OC(c1cccc(O)c1Cl)Nc1ccccc1-2 (stereo not drawn)	-8%	-7%	-18%	x	x	x
COc1cccc(N2[C@@H](CC(C)=O)c3ccc(/C=C/C(C)=O)cc3S2(=O)=O)c1	16µM*	-3%	-37%	u	x	-6%
O=C(NCCCN1CCN(c2ccccc2)CC1)c1cc2c(s1)-c1ccccc1OC2	u	u	14µM*	0%	u	x
O=C(Nc1cccc(-c2nnc(-c3ccco3)o2)c1)c1ccccc1	4%	-46%	-16%	-16%	i	7%
COc1cc(CNCCc2ccc(S(N)(=O)=O)cc2)ccc1OCc1ccc(Cl)cc1	u	u	-109%	18µM*	22µM*	-6%
COc1cc(CCc2ccccc2)c(C(=O)O)c(O)c1CC=C(C)C	u	10µM*	-41%	-25%	i	-1%
Cc1ccc(S(=O)(=O)N2CCCN(S(=O)(=O)c3ccccc3Br)CC2)cc1	-2%	u	-2%	-11%	i	3%
CC(C)(C)c1ccc(/C=C(\c2nc3ccccc3[nH]2)S(=O)(=O)c2ccccc2)cc1	16µM*	u	-51%	16µM*	20µM*	-3%
COc1ccc(-n2nc([N+](=O)[O-])c(=NCCc3ccc(OC)c(OC)c3)n2O)cc1	-31%	-3%	16µM*	-23%	i	1%
Cc1ccccc1C(=O)N1CCN(c2ccc(NC(=O)c3ccc4c(c3)OCCO4)cc2)CC1	-7%	u	-12%	28µM*	u	-20%
O=C(NCCc1ccc(Cl)cc1)c1ccc(CS(=O)Cc2cccc(Cl)c2)o1 (stereo not drawn)	8.9µM*	u	-19%	x	x	x
COc1ccc(-c2ccc(C(=O)Nc3cccc(C(F)(F)F)c3)c3occc23)c(C)c1	0%	4.5µM*	-25%	-12%	i	-1%
C=CC(=O)N1C/C(=C/c2ccc(Cl)cc2)C(=O)/C(=C\c2ccc(Cl)cc2)C1	2.2µM*	u	5µM*	2.8µM*	0.89µM*	-2%
O=C(NCCO)c1cccc(-c2cnc3c(Nc4cccc(OC(F)(F)C(F)F)c4)nccn23)c1	u	u	-58%	u	32µM*	-6%
CCc1ccc(/C=C2\SC(=S)N(CCCC(=O)N(CCO)c3ccccc3)C2=O)cc1	u	10µM*	-108%	x	u	-5%
CCc1ccc(NC(=O)C(CC)Sc2nc3cc4c(cc3c(=O)n2Cc2ccco2)OCO4)cc1 (stereo not drawn)	0%	0%	-42%	u	u	-9%
COc1cccc(/C=C(/C(=O)OCC(=O)NC2CCCC(C)C2C)c2ccccc2)c1 (stereo not drawn)	u	10µM*	-23%	-11%	i	10%
CCc1cccc(CC)c1N(COC)C(=O)Cn1cnc2ccccc21	-9%	u	6%	0%	i	12%
Cc1ccc2c(c1)CN(CCC(=O)NCc1cc(C)n(C)n1)CC(C)O2 (stereo not drawn)	x	x	x	x	i	x
O=C(Nc1nc2ccccc2[nH]1)c1ccc(OC(F)F)cc1	0%	u	-46%	-31%	i	9%

Assay outcomes as filed in PubChem BioAssay.
